Assay results published in ChEMBL document CHEMBL2218924, “A broad activity screen in support of a chemogenomic map for kinase signalling research and drug discovery” (Biochem J, 2013).

Key:
[1] = target: Tyrosine-protein kinase SYK (Homo sapiens) (UniProt P43405); details: at 10 µM
[2] = target: T1, Mitogen-activated protein kinase kinase kinase 7 (Homo sapiens) (UniProt O43318); details: at 1 µM
T1 sequence (whole entry): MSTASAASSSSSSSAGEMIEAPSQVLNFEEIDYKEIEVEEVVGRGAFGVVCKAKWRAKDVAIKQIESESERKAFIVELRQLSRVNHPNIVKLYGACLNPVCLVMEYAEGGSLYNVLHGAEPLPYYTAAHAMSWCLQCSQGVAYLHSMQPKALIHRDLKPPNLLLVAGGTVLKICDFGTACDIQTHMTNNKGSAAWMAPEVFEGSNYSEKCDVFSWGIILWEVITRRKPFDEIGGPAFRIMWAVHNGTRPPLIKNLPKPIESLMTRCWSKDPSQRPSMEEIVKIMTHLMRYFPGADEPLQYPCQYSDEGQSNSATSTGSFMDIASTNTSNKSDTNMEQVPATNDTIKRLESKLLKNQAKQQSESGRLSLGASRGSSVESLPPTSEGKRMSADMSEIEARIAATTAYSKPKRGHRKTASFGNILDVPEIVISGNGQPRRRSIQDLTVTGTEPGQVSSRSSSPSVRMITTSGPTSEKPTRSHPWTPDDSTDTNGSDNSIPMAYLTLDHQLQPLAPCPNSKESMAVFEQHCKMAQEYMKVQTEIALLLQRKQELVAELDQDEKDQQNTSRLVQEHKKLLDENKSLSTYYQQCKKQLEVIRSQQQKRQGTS

[3] = target: T1, Mitogen-activated protein kinase kinase kinase 7 (Homo sapiens); details: at 10 µM
[4] = target: T2, Serine/threonine-protein kinase TAO1 (Homo sapiens) (UniProt Q7L7X3); details: at 1 µM
T2 sequence (whole entry): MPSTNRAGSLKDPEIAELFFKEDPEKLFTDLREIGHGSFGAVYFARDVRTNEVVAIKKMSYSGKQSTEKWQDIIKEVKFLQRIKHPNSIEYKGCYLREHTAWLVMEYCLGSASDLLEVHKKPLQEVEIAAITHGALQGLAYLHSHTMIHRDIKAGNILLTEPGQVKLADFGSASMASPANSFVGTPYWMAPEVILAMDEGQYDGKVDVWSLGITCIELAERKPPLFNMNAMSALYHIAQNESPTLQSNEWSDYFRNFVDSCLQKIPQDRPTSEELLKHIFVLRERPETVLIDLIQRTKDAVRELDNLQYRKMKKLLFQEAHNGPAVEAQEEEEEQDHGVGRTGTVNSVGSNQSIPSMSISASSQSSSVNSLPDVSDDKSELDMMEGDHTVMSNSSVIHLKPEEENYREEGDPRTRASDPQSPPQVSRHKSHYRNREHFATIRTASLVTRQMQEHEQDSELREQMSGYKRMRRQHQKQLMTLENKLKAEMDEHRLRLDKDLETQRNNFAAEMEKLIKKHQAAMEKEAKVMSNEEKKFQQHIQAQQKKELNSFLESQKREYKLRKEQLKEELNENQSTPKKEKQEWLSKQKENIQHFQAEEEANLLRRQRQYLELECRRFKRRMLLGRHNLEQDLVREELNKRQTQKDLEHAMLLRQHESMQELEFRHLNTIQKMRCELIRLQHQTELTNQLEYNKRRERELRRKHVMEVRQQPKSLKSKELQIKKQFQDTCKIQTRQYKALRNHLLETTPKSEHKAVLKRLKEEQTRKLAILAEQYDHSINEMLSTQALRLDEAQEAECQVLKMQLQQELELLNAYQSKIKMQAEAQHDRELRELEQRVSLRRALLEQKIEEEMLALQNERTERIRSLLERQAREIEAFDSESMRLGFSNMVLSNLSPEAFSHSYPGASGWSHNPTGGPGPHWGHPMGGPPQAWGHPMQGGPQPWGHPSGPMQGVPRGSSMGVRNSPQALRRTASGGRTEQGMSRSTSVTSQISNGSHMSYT

[5] = target: T2, Serine/threonine-protein kinase TAO1 (Homo sapiens); details: at 10 µM
[6] = target: T3, Serine/threonine-protein kinase TAO3 (Homo sapiens) (UniProt Q9H2K8); details: at 1 µM
T3 sequence (whole entry): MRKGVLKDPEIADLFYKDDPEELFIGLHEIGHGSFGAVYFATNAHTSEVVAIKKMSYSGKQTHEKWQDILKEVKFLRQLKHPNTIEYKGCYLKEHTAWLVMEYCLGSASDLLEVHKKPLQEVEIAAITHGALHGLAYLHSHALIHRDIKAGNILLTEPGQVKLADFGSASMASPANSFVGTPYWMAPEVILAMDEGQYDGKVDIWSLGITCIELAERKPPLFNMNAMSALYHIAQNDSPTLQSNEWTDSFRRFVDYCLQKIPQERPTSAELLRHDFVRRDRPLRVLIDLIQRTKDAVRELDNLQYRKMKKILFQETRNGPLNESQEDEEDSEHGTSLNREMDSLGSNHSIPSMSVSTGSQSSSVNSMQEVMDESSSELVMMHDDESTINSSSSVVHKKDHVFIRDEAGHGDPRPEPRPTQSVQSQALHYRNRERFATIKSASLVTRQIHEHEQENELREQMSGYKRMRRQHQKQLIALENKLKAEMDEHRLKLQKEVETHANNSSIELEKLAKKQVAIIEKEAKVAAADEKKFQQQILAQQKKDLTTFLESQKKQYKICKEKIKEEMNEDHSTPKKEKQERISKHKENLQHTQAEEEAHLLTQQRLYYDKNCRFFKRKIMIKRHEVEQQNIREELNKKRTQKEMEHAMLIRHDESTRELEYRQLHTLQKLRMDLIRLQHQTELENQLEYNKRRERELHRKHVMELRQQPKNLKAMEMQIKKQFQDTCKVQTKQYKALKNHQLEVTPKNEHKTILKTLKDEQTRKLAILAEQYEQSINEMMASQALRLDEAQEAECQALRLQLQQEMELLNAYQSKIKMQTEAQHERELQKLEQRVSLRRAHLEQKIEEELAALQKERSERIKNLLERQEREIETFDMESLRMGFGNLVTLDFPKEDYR

[7] = target: T3, Serine/threonine-protein kinase TAO3 (Homo sapiens); details: at 10 µM
[8] = target: T4, Serine/threonine-protein kinase TBK1 (Homo sapiens) (UniProt Q9UHD2); details: at 1 µM
T4 sequence (whole entry): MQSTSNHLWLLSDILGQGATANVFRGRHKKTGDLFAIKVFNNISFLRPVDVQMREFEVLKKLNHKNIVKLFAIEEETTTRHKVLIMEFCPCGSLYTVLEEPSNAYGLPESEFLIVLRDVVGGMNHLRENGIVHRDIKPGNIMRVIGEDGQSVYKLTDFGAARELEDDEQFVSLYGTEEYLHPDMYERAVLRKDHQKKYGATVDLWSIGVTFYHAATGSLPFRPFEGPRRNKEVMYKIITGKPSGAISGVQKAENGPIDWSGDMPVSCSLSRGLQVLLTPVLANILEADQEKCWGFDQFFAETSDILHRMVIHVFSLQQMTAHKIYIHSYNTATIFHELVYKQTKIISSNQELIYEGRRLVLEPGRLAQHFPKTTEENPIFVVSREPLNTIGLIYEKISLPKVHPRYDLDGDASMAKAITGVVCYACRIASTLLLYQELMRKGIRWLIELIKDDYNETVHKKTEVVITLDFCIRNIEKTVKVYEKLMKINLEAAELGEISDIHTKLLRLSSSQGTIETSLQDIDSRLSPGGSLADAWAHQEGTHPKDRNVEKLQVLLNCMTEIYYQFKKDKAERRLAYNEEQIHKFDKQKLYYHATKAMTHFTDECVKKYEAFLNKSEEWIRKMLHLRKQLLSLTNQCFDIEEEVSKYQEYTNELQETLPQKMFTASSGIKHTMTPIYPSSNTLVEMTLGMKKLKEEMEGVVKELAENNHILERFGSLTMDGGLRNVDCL

[9] = target: T4, Serine/threonine-protein kinase TBK1 (Homo sapiens); details: at 10 µM
[10] = target: Insulin-like growth factor 1 receptor (Homo sapiens) (UniProt P08069); details: at 1 µM
Insulin-like growth factor 1 receptor (Homo sapiens), sequence (P08069 31-736 limits assumed): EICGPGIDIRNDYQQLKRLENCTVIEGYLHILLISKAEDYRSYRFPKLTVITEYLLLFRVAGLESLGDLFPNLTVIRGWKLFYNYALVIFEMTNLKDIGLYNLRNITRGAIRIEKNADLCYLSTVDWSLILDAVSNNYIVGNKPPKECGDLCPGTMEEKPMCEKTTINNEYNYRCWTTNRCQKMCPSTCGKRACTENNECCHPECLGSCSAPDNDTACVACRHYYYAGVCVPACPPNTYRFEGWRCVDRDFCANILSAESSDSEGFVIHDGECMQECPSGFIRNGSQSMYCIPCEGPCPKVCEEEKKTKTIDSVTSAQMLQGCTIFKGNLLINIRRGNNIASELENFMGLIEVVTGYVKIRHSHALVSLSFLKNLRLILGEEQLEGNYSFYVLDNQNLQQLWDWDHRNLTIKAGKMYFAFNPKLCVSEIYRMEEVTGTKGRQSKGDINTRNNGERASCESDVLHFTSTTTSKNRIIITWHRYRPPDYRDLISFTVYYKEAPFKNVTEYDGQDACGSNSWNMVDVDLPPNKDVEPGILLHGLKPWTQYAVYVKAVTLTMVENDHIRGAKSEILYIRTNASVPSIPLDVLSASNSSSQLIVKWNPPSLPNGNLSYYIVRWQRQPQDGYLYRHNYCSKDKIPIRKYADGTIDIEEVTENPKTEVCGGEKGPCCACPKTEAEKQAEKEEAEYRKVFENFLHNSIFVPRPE
Insulin-like growth factor 1 receptor (Homo sapiens), sequence (P08069 741-1367 limits assumed): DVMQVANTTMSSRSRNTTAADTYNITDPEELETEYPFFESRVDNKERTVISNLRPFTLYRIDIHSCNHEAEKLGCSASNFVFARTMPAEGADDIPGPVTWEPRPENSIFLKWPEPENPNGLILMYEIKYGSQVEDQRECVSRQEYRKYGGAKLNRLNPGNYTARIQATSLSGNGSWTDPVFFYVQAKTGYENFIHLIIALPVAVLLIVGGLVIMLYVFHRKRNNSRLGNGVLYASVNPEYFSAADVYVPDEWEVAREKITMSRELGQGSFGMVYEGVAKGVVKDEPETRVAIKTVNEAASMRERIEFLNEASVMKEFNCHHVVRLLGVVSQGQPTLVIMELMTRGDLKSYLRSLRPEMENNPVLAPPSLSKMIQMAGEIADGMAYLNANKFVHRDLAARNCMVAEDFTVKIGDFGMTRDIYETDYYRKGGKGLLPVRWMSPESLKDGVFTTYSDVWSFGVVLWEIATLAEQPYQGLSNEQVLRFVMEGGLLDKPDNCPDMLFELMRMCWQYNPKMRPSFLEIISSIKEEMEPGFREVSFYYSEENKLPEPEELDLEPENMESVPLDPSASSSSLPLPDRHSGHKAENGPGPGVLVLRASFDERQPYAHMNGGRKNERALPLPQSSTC

[11] = target: Insulin-like growth factor 1 receptor (Homo sapiens) (UniProt P08069); details: at 10 µM
[12] = target: T5, Inhibitor of nuclear factor kappa-B kinase subunit alpha (Homo sapiens) (UniProt O15111); details: at 10 µM
T5 sequence (whole entry): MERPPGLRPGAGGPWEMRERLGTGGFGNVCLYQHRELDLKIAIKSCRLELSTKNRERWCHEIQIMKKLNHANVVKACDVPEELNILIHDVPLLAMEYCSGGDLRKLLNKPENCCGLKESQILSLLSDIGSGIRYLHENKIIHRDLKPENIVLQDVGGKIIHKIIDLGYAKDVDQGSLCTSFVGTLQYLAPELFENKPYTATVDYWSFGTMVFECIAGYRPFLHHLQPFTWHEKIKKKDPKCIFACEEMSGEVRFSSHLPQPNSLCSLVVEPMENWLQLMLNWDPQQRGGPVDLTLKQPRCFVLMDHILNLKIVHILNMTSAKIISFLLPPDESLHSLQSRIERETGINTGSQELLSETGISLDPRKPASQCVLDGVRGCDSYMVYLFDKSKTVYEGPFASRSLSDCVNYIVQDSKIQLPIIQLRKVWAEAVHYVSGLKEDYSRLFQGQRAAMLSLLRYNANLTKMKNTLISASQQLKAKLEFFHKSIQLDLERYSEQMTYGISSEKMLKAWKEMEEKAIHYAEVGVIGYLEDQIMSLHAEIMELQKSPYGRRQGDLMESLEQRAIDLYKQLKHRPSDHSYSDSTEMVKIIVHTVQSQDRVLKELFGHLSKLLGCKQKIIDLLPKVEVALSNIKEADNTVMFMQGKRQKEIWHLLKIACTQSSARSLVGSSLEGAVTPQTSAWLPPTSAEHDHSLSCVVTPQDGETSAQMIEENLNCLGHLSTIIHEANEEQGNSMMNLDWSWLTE

[13] = target: T6, Inhibitor of nuclear factor kappa-B kinase subunit beta (Homo sapiens) (UniProt O14920); details: at 1 µM
T6 sequence (whole entry): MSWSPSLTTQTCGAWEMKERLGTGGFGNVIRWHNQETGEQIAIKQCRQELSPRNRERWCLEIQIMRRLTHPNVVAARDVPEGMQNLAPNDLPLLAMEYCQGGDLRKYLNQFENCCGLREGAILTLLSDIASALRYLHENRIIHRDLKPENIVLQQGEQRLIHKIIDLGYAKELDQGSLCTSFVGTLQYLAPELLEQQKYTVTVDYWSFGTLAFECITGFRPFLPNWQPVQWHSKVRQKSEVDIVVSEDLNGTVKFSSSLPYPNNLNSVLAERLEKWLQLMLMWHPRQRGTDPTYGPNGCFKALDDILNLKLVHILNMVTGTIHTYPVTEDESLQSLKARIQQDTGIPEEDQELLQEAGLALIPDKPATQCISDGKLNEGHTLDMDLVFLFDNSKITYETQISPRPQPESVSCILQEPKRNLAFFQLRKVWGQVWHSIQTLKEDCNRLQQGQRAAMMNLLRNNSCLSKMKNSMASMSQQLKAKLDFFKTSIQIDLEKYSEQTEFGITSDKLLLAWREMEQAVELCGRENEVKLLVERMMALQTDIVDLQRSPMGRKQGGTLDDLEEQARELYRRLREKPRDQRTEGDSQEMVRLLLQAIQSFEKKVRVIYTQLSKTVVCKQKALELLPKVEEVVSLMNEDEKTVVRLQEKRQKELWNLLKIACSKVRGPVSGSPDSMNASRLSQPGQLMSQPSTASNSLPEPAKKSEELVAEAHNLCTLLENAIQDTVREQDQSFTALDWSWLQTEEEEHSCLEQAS

[14] = target: Insulin receptor (Homo sapiens) (UniProt P06213); details: at 1 µM
Insulin receptor (Homo sapiens), sequence (P06213 28-758 limits assumed): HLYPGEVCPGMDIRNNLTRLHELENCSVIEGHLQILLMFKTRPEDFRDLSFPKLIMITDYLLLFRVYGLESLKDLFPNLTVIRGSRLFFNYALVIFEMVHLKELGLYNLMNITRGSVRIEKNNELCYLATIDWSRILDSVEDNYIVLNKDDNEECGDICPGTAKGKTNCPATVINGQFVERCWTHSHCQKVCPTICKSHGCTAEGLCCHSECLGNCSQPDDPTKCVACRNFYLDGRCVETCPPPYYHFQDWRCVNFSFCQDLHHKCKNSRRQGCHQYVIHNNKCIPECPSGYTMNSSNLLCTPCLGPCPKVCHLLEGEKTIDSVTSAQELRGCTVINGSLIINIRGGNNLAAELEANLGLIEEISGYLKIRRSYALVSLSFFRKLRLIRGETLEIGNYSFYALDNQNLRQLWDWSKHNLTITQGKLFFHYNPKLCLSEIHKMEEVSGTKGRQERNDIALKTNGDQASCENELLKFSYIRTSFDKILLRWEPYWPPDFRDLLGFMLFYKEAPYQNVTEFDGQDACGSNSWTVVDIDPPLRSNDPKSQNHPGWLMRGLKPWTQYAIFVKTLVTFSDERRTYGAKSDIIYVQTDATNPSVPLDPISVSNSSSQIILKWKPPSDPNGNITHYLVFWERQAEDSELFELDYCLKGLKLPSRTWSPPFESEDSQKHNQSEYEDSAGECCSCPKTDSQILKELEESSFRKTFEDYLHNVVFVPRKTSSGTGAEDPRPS
Insulin receptor (Homo sapiens), sequence (P06213 763-1382 limits assumed): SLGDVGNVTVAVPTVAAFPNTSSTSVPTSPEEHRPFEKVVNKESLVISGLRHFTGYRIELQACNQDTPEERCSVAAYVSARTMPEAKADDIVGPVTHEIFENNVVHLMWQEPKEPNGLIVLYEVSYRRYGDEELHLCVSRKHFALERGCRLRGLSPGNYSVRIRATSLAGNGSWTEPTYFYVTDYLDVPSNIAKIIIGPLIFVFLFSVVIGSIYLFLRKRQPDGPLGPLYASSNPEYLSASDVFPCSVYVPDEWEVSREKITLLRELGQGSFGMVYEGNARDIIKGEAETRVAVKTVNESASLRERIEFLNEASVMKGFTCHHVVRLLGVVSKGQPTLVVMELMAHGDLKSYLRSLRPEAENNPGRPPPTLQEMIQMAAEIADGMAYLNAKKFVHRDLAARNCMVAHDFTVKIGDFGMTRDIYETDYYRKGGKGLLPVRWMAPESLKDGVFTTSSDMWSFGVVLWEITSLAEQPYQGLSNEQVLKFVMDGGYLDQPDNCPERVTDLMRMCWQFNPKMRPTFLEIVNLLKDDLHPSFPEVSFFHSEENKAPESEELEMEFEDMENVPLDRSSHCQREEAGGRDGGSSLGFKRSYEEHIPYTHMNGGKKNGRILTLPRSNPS

CCN(CC)CCNC(=O)c1c(C)[nH]c(/C=C2\C(=O)Nc3ccc(Cl)cc32)c1C
residual activity [1]: 33%
residual activity [2]: 4%
residual activity [3]: -3%
residual activity [4]: 71%
residual activity [5]: 18%
residual activity [6]: 79%
residual activity [7]: 24%
residual activity [8]: 15%
residual activity [9]: 1%
residual activity [10]: 30%
residual activity [11]: 3%
residual activity [12]: 65%
residual activity [13]: 98%
residual activity [14]: 32%

O=C1NC(=O)C(c2cn(CCCO)c3ncccc23)=C1c1cnccn1
residual activity [1]: 96%
residual activity [2]: 94%
residual activity [3]: 81%
residual activity [4]: 86%
residual activity [5]: 69%
residual activity [6]: 83%
residual activity [7]: 77%
residual activity [8]: 92%
residual activity [9]: 67%
residual activity [14]: 122%
